MCF10A rereplic: induces DNA re-replication in MCF 10a normal breast cells; AID 624296; Potency, µM (series often up to 46.1 µM), without a hit: at the top dose activity, positive = re-replication, hits mostly activators; MCF 10A DNA re-replication, Hoechst nuclear intensity, 48 h; 350,000 tested, 2.9% active; further: % of control where 0% means no effect; nearly all actives have a fitted effect of over 50% in size
HT1080 IDH1KD tx: kills HT-1080 cells with IDH1 knockdown | HT-1080 IDH1 knockdown viability, ATP luminescence, 48 h | Potency, µM (top dose mostly 46.1 µM), for the others: at the top dose activity, negative = toxicity, usual class: cytotoxic | 360,000 tested, 2% active | AID 686971;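 further: 0% = DMSO wells and -100% = cell-free medium wells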
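Luminescent ATP read-out (CellTiter-Glo, 10 min at room temperature) after 48 h compound exposure at 37 °C gave viability of IDH1-knockdown HT-1080 cells. Activity was normalised to DMSO and cell-free wells, then fitted as concentration-response curves.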
HT1080-NT tox: kills 2HG-producing HT-1080-NT fibrosarcoma cells; HT-1080-NT fibrosarcoma viability, CellTiter-Glo ATP luminescence, 48 h; Potency, µM (highest dose often 46.1 µM), for inactives: at the highest dose activity, negative = less viability, usual class: cytotoxic; 360,000 tested, 1.6% active; AID 686970;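 further: NT is the 2HG producing partner of a matched IDH1 knockdown line; 0% = DMSO-treated cells and -100% = media-only wells without cells; nearly all actives have a fitted effect of over 55% in size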
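HT-1080-NT; 750 cells/well; 5% FBS RPMI; 48 h compound, 37 degrees C; CellTiter-Glo luminescence; curve fitting and curve-class assignment.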
KB-V1 MDR tox: kills drug-selected multidrug resistant KB-V1 cells; KB-V1 MDR cells viability, CellTiter-Glo, 72 h; 400,000 tested, 3.4% active; Potency, µM (titrated, usually from 46.1 µM), most hits filed as cytotoxic; further: on the % scale 0 is the no-effect control and ±100 the full control effect; nearly all actives have a fitted effect of over 60% in size
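Potencies derive from concentration-effect curves fitted to normalized luminescence (CellTiter-Glo) of KB-V1 cells treated for 72 h at 37 degrees C in phenol-red-free DMEM containing 10% FBS.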
SW480 rerep: DNA re-replication induction in SW480 cells. SW480 DNA re-replication, Hoechst DNA content imaging, 48 h. Potency, µM (highest dose often 46.1 µM), inactives show top-dose re-replication activation, hits mostly activators. 340,000 tested, 1.8% active. AID 624297; further: % of control where 0% means no effect; nearly all actives have a fitted effect of over 55% in size
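Quantitative HTS format with DMSO vehicle controls; 48 hr drug incubation at 37 C, then 40 min Hoechst staining and scanning imager measurement at 405 nm excitation.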
KB-3-1 tox: kills parental KB-3-1 adenocarcinoma cells | KB-3-1 viability, CellTiter-Glo ATP luminescence, 72 h | Potency, µM (doses to about 46.1 µM), usual class: cytotoxic | 400,000 tested, 1.4% active; further: on the % scale 0 is the no-effect control and ±100 the full control effect; nearly all actives have a fitted effect of over 60% in size
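Screening of KB-3-1 cells (DMEM, 10% FBS, phenol-red free) ran from lowest to highest compound concentration; after 72 h at 37 °C viability was read luminescently and curves fitted.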
* marks the source's active call; other numbers are inactive results; i = inactive; ? = inconclusive; . = no result given. Rows were chosen to be rich in hits. Some 8% of all compounds tested hit in one or more screens of this group. The call rests on the fitted dose curve; in most records, active means well fitted curve in the direction sought with a large enough effect; inconclusive means small, poorly fitted or top-dose-only effect, or another doubt; inactive means no such curve, though single readings can be large; an effect the other way counts as inactive or inconclusive. Potency means the concentration at half of the fitted maximal effect.

SMILES	MCF10A rereplic	HT1080 IDH1KD tx	HT1080-NT tox	KB-V1 MDR tox	SW480 rerep	KB-3-1 tox
O=C(O)c1[nH]c2ccc([N+](=O)[O-])cc2c1-c1ccccc1	1%	-5%	-12%	i	-4%	i
C#CCN(C[C@@H]1[C@@H](OC(=O)NCc2ccccc2F)[C@@H](OC(=O)NCc2ccccc2F)Cn2c(=O)ccc(=O)n21)S(=O)(=O)c1ccc(C)cc1	.	6.5µM*	6.5µM*	i	.	15µM*
Cc1cc(C)c(S(=O)(=O)N2CCCOC2CNC(=O)C(=O)NCc2cccs2)c(C)c1 (stereo not given)	-8%	3%	-1%	18µM*	20%	i
CCOC(=O)c1noc2ncn(CC(=O)O)c(=O)c12	.	.	.	i	.	i
COc1ccc(Cn2ccc3nc(C)c(C(=O)N4CCN(c5ccc(F)cc5)CC4)cc3c2=O)cc1	.	.	.	i	.	i
Nc1nc2ncccc2cc1C(=O)NC1CCCCC1	.	7%	8%	i	.	i
COCCn1c(-c2ccc(C)cc2)nc2oc3cc(OC)ccc3c(=O)c2c1=O	-2%	4%	11%	i	?	i
CCN(CC)CCCNC(=O)c1ccc(OCC(=O)Nc2ccccc2C(F)(F)F)c(OC)c1	18µM*	?	?	i	?	?
CCOC1=C/C(=C/c2c(N)n3nc(-c4ccccc4)sc3nc2=O)C=CC1=O	26µM*	-6%	-6%	i	-7%	i
CCCc1nc2ccc(C)cn2c1Cc1ccccc1C(F)(F)F	.	33µM*	26µM*	i	.	i
CCN(CC)c1ccc(/C=N/NC(=O)c2cccc(S(=O)(=O)N3CCOCC3)c2)cc1	0%	-24%	-2%	i	-5%	i
Cc1cc(-c2ccc(C)c(S(=O)(=O)N3CCCC(C)C3)c2)on1 (stereo not given)	.	.	.	i	.	?
COc1ccc(-c2nn(-c3ccccc3)cc2/C=N/N=C(N)N)cc1OC	?	?	-12%	i	?	?
O=C(NNC(=S)NCc1ccccc1)c1ccccc1OC(F)F	0%	0%	-2%	i	-75%	i
CCOC(=O)CC1=NN(c2ccccc2)C(=O)/C1=C\c1ccc(OC)cc1OC	10µM*	-1%	-23%	i	?	i
COc1cc(CNC2CCCC2)cc(Br)c1OCC(=O)Nc1ccccc1C	-2%	-1%	-6%	i	0%	i
N#CC(C#N)=C1C=CC=CN1/C(=C\c1ccccc1)C(=O)c1cccs1	23%	-14%	-1%	?	?	i
CCc1c(C)nc(Nc2nc(C)c3ccc(OC)cc3n2)[nH]c1=O	3%	0%	7%	i	0%	i
Cc1cc(S(=O)(=O)N2CCOCC2)ccc1OCC(=O)NCCCn1ccnc1	0%	0%	-1%	?	?	i
CCSc1cc(N2CCOCC2)nc(-c2ccc(Cl)cc2)n1	?	10%	2%	i	-2%	i
CCC1=C(c2ccc(C)cc2)S(=O)(=O)N=C1N1CCC(C(=O)NCc2ccc(C)cc2)CC1	.	.	.	i	.	i
COc1ccc(C(=O)c2cc(OC)c(OC)c(OC)c2)cc1OC	3.7µM*	12µM*	?	i	3.7µM*	5.8µM*
COc1ccc(/C=N/Nc2nonc2N)cc1OC	-5%	12%	10%	?	-3%	?
COc1cc(SC)ccc1C(=O)Nc1ccccc1	1%	?	-10%	?	?	i
N=c1c(C(=O)NCCN2CCOCC2)cc2c(=O)n3ccccc3nc2n1Cc1ccc(F)cc1	1.3µM*	3%	1%	i	2.1µM*	i
SMILES	MCF10A rereplic	HT1080 IDH1KD tx	HT1080-NT tox	KB-V1 MDR tox	SW480 rerep	KB-3-1 tox
CCOc1ccc(C(=O)C(CN2CCOCC2)c2ccccc2)cc1 (stereo not given)	7.3µM*	9.2µM*	-9%	?	5.2µM*	?
CCOC(=O)CSCc1cn2cc(Cl)ccc2n1	1%	4%	8%	i	-2%	i
Cc1ccc(CNC(=O)Cn2cc(S(=O)(=O)Cc3ccccc3Cl)c3ccccc32)cc1	.	.	.	i	.	i
CCN1C[C@@H]2[C@@H]3C(=O)N(Cc4ccccc4)C(=O)[C@@H]3[C@](Cc3ccccc3)(C1=O)N2C(=O)c1ccc(Cl)c(Cl)c1	?	2%	-3%	18µM*	-28%	?
CCC(C)c1ccccc1NC(=O)COC(=O)c1ccc2[nH]c3c(c2c1)CCCC3 (stereo not given)	8.2µM*	?	-30%	21µM*	?	?
COCCOC(=O)c1c(C)oc2ccc(NS(=O)(=O)c3ccc(C)cc3)cc12	16µM*	-7%	19%	8.2µM*	-9%	i
CCCCCC(=O)N1C[C@H](n2cc(-c3ccc(F)cc3)nn2)[C@@H](O)C[C@@H]1c1ccc(Cl)cc1	.	?	16µM*	?	.	?
CCCNC(=O)c1ccccc1NC(=O)c1ccccc1N(C)S(=O)(=O)c1ccccc1	?	-11%	-2%	9.2µM*	?	?
O=S(=O)(Nc1cc(Sc2cccc3cccnc23)c(O)c2ccccc12)c1ccc(F)cc1	10µM*	21µM*	23µM*	?	0.73µM*	3.3µM*
CCc1cc(=O)oc2cc(O[C@@H]3O[C@H](CO)[C@@H](O)[C@H](O)[C@H]3O)c(Cl)cc12	-7%	5%	6%	i	18µM*	i
CCOc1ccc(/C=C2\SC(=O)N(CCNC(=O)C3COc4ccccc4O3)C2=O)cc1OC (stereo not given)	?	-4%	-4%	16µM*	-3%	i
CCOc1ccc(Cn2nnc(C(=O)Nc3cccc(SC)c3)c2N)cc1	.	.	.	i	.	i
O=C(CSc1ccccc1)N1CCN(S(=O)(=O)c2ccccc2)CC1	-3%	-3%	10%	i	-9%	i
COc1ccccc1/C=C/c1nc(C#N)c(N(C)C)o1	23µM*	5%	5%	i	?	i
C=C1C=C(C)n2ncc(C(=O)Nc3ccc(F)cc3F)c2N1	.	.	.	i	.	i
COc1ccc(OCC(=O)Nc2ccccc2N2CCCCC2)cc1	3.3µM*	4.1µM*	3.3µM*	i	12µM*	?
COc1cc(C(=O)NC(=S)Nc2ccc([N+](=O)[O-])cc2C)cc(OC)c1OC	2%	-9%	-26%	2.1µM*	17%	i
